The text below walks through data of PubChem BioAssay (NCI).

Several values for one entry are separate records, joined by “and”; a condition that tells them apart may be missing. Equal values may be shown once. About 83,000 compounds went through this panel and 20% of them were active in at least one assay; those are over-represented in the sample as a whole.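 The test compound was applied at a single concentration to cells in 96-well plates for 48 hours, and percent growth was recorded.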 A number with no mark means an inactive call. Activity calls are given as the source filed them. The calls were made as follows: active = growth percent below 10; inactive = the rest.

The test system of this test is MDA-MB-468 breast. As to the kind of experiment: NCI-60 one-dose screen, 48 h (100 = growth as untreated, 0 = no growth, -100 = all killed). The following applies: 10 µM unless noted.
For `Cc1nccc2c3ccc(OCc4cn(-c5ccc(Cl)cc5)nn4)cc3n(CC(C)C)c12`, the growth was -1.72% (active).

Take `c1ccc2c(-c3c[nH]c4ccccc34)c3c(cc2c1)[nH]c1ccccc13`: the growth was 53.8%. `Cn1/c(=N/NC(N)=S)ccc2ccccc21`: the growth is 24.9%. Then `O=C1/C(=C/c2cc(F)cc(F)c2)Cc2cc(F)cc(F)c21`, with 74.1%; and `O=C1C=CC(Nc2ccccc2[N+](=O)[O-])C1Nc1ccccc1[N+](=O)[O-]` (stereo not given), with -97.4% (active).

Regarding `O=C(/C=C/C12c3ccccc3C(c3ccccc31)C1C(=O)NC(=O)C12)c1ccc(I)cc1` (stereo not given), the growth is 51.2%. The result for `Cc1ccc2c(n1)C(=O)C(Cl)=C(Nc1cccc(C(F)(F)F)c1)C2=O` reads -65.2% (active); that for `O=C(/C=C/c1cccc(Cl)c1)OCc1ccc2cc1OCC#C/C=C\C#CCO2`, 79.2%. `N#Cc1ccc2nc[nH]c2c1`: the growth was 87.6%. In the case of `c1ccc(Nc2ncc3c(n2)-c2cccn2CC3)cc1`, the growth was 4.29% (active). Then `CN(CCC#N)c1ccc(/C=C2\NC(=O)NC2=O)cc1`, with 110%. Then `C=C(CO)[C@@H]1CC[C@]2(COC3CCCCO3)CC[C@]3(C)[C@H](CC[C@@H]4[C@@]5(C)C=C(C=O)C(=O)C(C)(C)[C@@H]5CC[C@]43C)[C@@H]12` (stereo not given in full), with -75.4% (active); and `CN1CNC(=O)NC1`, with 102% and 96.9%; and `Cc1ccc(N2CCN(C3=C(Cl)C(=O)c4ncccc4C3=O)CC2)cc1`, with -63.9% (active). `O=c1[nH]c(-c2ccccc2)nc2sc3cc(O)ccc3c12`: the growth was 93.7%.

As to `O=C1/C(=C/c2ccc3c(c2)OCO3)SC(=S)N1CCc1ccc(O)cc1`, the growth was 67.8%. Then `CCN(CC)Cc1cc(Nc2cc(C(F)(F)F)c(C#N)c3nc4ccccc4n23)ccc1O`, with -0.969% (active). Then `CCCn1nc(C(=O)N2CCCCC2)c2c1CCC(N1CCC(c3ccncc3)CC1)C2` (stereo not given), with 104%. The result for `CN1CCN(Cc2ccc(NC(=O)c3ccc(C(C)(C)C)c(C#Cc4cnc5cccnn45)c3)cc2C(F)(F)F)CC1` reads -6.22% (active); that for `CCCCCc1c(C)[nH]c(/C=C2\N=C(c3ccc[nH]3)C=C2Oc2ccccc2)c1C`, -59.3% [100 µM] (active).

Take `Cc1ccc(-c2cc(-c3ccc(N(C)C)cc3)n3c(n2)nc2ccccc23)cc1`: the growth is -0.434% (active). Then `CCOc1ccc2nc(C)cc(Nc3ccc(Br)cc3)c2c1`, with 100%. The result for `OC(c1cc(-c2ccccc2)nc2ccc(Cl)cc12)C1CCCCN1` (stereo not given) reads -17.1% (active); that for `COc1ccc(-c2nc(N=Nc3c(O)[nH]c4ccccc34)nc(N3CCOCC3)c2C#N)cc1`, 71%; that for `O=C1NN(C(=O)c2ccc(Cl)cc2)C(c2ccccc2)=N/C1=C\c1cn(-c2ccccc2)nc1-c1ccccc1`, 81.9%. Then `CCOC(=O)C(CC(c1ccccc1)N1CCCCC1)[N+](=O)[O-]` (stereo not given), with 49.7%; and `CCCCN1C(=O)/C(=c2\sc3n(c2=O)C2C(NN=3)N(CC)C(=O)N2CC)c2ccccc21` (stereo not given), with 1.69% (active); and `O=C1C=C(Nc2cccc(Br)c2)c2ccccc2C1=O`, with 90.2%.

`Cc1c(C(=O)NO)sc2ncnc(Nc3ccc(NC(=S)Nc4ccccc4)cc3)c12`: the growth was 104%.

As to `C=C(C)[C@@H]1CCC=C2CC[C@]3(C)[C@H](CC[C@@H]4[C@@]5(C)CCCNC(C)(C)[C@@H]5CC[C@]43C)[C@H]21`, the growth is -31.5% (active). Then `N=C(N)N1CCc2ccccc2C1`, with 41% and 107%; and `COc1cc(-c2cc(-c3ccc(Nc4ccnc5cc(Cl)ccc45)cc3)nc(N3CCOCC3)n2)cc(OC)c1OC`, with -43.9% (active); and `CCCC1CCCCN1C(=O)OCC(C)C` (stereo not given), with 97.4%. Then `O=S(=O)(NCCNc1nccc(-c2c(-c3cccc(O)c3)nc3occn23)n1)c1ccc(Cl)cc1`, with 97.9%; and `COc1cc(C)c(C2C(C#N)=C(N)Oc3n[nH]c(-c4cccs4)c32)cc1C(C)C` (stereo not given), with 101%. With `Cc1ccc(/C=C2\SC(=S)N(CC(=O)NCCCN3CCOCC3)C2=O)cc1`, the growth is 94.9%. Regarding `[2H]C([2H])([2H])Oc1ccc(F)cc1/C=C/C(=O)/C=C(O)/C=C/c1cc(F)ccc1OC([2H])([2H])[2H]`, the growth was 91.6%.

Consider `CN1CCN(c2ccc(C(=O)/C=C/c3cc(F)cc(C(F)(F)F)c3)cc2)CC1`, for which the growth is 31.5%. In the case of `COc1ccc(-c2ccc3c(N4CCOC[C@@H]4C)nc(N4CCOC[C@@H]4C)nc3n2)cc1CO`, the growth is -27.4% (active).

Consider `COc1ccc(/C=C/C(=O)Nc2ccc(-c3nc4ccc(F)cc4s3)cc2)cc1`, for which the growth was -12.9% (active).
